Assay results taken from PubChem BioAssay AID504848 (National Center for Advancing Translational Sciences (NCATS), 2011).
The whole screen tested about 2,300 compounds, of which about 1,400 (61%) were called active. About 29% were inconclusive and are not listed. Calls come from the whole dose curve; as a rule, active = well fitted inhibition curve with a large enough effect; inconclusive = small, poorly fitted or top-dose-only effect, or effect the other way; inactive = no such curve, though single readings can be large or run the other way. The set was probably picked from earlier hits. This is one part of the list.

assay: Confirmation screen for delayed death inhibitors of the malarial parasite plastid, 96 hour incubation; note: nearly all actives have a fitted effect of over 60% in size; conditions: P. falciparum luciferase growth in erythrocytes; series mostly up to 28.7 µM
Summary of the method: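 Two-generation (96 h, 37 C) exposure of P. falciparum carrying an integrated firefly luciferase reporter in erythrocytes, 0.1% parasitemia and 2% hematocrit final, Albumax-supplemented RPMI. Luminescence decrease measures growth inhibition.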
Potency is the fitted concentration of half-maximal effect.

Row | SMILES | Potency
1 | COc1ccccc1NC(=S)NCc1cccs1 | inactive
2 | O=C(CCl)N1CCN(CC(=O)N2CCCC2)CC1 | 14.1 µM (active)
3 | Cc1ccc(-c2csc(N/N=C/c3ccco3)n2)c(C)c1 | 14.1 µM (active)
4 | CN(C(=O)c1cc([N+](=O)[O-])ccc1NCc1cccnc1)c1ccccc1 | 11.2 µM (active)
5 | Cc1ccccc1NC(=O)CCCn1nc(C)c2c(C)n(-c3ccccc3)nc2c1=O | 10 µM (active)
6 | O=C(c1ccc(OC2CCN(Cc3ccccc3OC(F)F)CC2)cc1)N1CCCC1 | 2.51 µM (active)
7 | COc1cccc([C@@H]2Oc3ccc(OC)cc3C(=O)[C@H]2O)c1 | 7.08 µM (active)
8 | CN(C)c1cc[n+](CC(=O)Nc2ccc(OC(F)F)cc2)cc1 | 1.58 µM (active)
9 | O=C(NCc1cccnc1)c1ccc(NS(=O)(=O)c2ccccc2)cc1 | 7.08 µM (active)
10 | CC(C)CCSc1nc(N)c(C#N)cc1C#N | 5.62 µM (active)
11 | C=CCOc1ccc(/C=C\c2nc(O)c([N+](=O)[O-])c(=O)[nH]2)cc1OC | 12.6 µM (active)
12 | CCOc1ccccc1CN1CCN(Cc2ccc3cccc(OC)c3n2)CC1CCO (stereo unspecified) | 12.6 µM (active)
13 | COc1ccc2nc3sc(C(=O)NCCN4CCc5ccccc5C4)cc3cc2c1 | 2.24 µM (active)
14 | Cc1cc(C(=O)OC(C)C(=O)Nc2nc(-c3ccccc3)cs2)c(C)o1 (stereo unspecified) | inactive
15 | Cc1c(CCO)sc[n+]1CC(=O)OCCC12CC3CC(CC(C3)C1)C2 | 3.16 µM (active)
16 | COc1cccc(/C=C2\SC(=S)N(CCC(=O)N3CCCCC3CCO)C2=O)c1 (stereo unspecified) | 6.31 µM (active)
17 | O=C(NCCN1CCN(c2ccc([N+](=O)[O-])cc2)CC1)NCc1ccccc1 | 12.6 µM (active)
18 | CCCN1CCc2c(sc3nc(SCC)n(-c4ccccc4)c(=O)c23)C1 | 0.631 µM (active)
19 | CCOC(=O)/C=C/C(=O)Nc1ccc(S(=O)(=O)N(C)c2ccccc2)cc1 | 10 µM (active)
20 | COc1ccc(C#Cc2ccc3c(=O)c4ccccc4n(C)c3c2)cc1 | 10 µM (active)
21 | COCCNC(=O)c1cccc(OC2CCN(Cc3ccc(C(C)C)cc3)CC2)c1 | 11.2 µM (active)

Row | SMILES | Potency
22 | O=C(NCc1ccc2[nH]c3c(c2c1)CCCC3)c1ccc(S(=O)(=O)N2CCCC2)cc1 | 12.6 µM (active)
23 | CC(C)n1nc(C(=O)Nc2cccc(S(=O)(=O)NCc3ccco3)c2)c2ccccc2c1=O | 7.94 µM (active)
24 | O=C(CSc1cccc2cccnc12)N/N=C/c1cccnc1 | 12.6 µM (active)
25 | COc1ccc(OC)c(C(=O)NC2CC(C)(C)Cc3c2cnn3-c2ccccc2)c1 (stereo unspecified) | 11.2 µM (active)
26 | O=[N+]([O-])c1ccc(Sc2cccc3cccnc23)c([N+](=O)[O-])c1 | 2.82 µM (active)
27 | CCO[C@H]1OC(C(=O)N2CCN(Cc3ccccc3)CC2)=C[C@@H](c2ccc(C(F)(F)F)cc2)[C@@H]1CCCO | 3.16 µM (active)
28 | Cn1nnnc1Sc1ncnc2scc(-c3ccsc3)c12 | 3.98 µM (active)
29 | COc1ccc(/C=C/C(=O)c2ccc(NS(=O)(=O)c3ccc(C)cc3)cc2)cc1O | 7.08 µM (active)
30 | O[C@@H](c1cc(C(F)(F)F)nc2c(C(F)(F)F)cccc12)[C@H]1CCCCN1 | 0.178 µM (active)
31 | O=C(CCl)Nc1ccc(S(=O)(=O)Nc2nccs2)cc1 | 1.26 µM (active)
32 | O=C(/C=C/c1c(F)cccc1Cl)c1ccc(O)cc1 | 12.6 µM (active)
33 | COc1cc(OC)c(OC)cc1CN1CCN(C(=O)c2cccc3ccccc23)CC1 | 10 µM (active)
34 | Cc1ccc(Nc2nc(=O)c3cccnc3s2)c(Br)c1 | inactive
35 | Cc1ncc(CO)c(/C=N/NC(=S)Nc2ccc(F)cc2)c1O | 14.1 µM (active)
36 | O=C(CCN1C(=O)/C(=C/c2ccccc2)SC1=S)NCCc1ccc(O)cc1 | inactive
37 | Cc1cc(=O)oc2ccc(OCC(=O)N3CCc4ccccc43)cc12 | 6.31 µM (active)
38 | COc1ccc(-c2cc(C(=O)N/N=C/c3ccc4c(c3)OCO4)c3ccccc3n2)c(OC)c1 | 11.2 µM (active)
39 | Cn1nc(C(F)(F)F)c(C(=O)Nc2ccc(F)cc2F)c1Sc1ccc(C(F)(F)F)cc1 | 7.94 µM (active)
40 | O=C(CCN1C(=O)C2CC=C(Cl)CC2C1=O)NCc1ccccc1 (stereo unspecified) | inactive
41 | O=c1c(Cl)cc(Cl)nn1-c1ccccc1 | 12.6 µM (active)
42 | CCCN1CCC(NC(=O)CC2C(=O)NCCN2Cc2cccc(OC)c2)CC1 (stereo unspecified) | inactive

Row | SMILES | Potency
43 | CC(C)C[C@H](NC(=O)c1nc[nH]c1C(=O)N1CCN(C(=O)OC(C)(C)C)CC1)C(=O)OC(C)(C)C | 15.8 µM (active)
44 | COc1cccc(COC(=O)C2CC(=O)N(Cc3ccco3)C2)c1OC (stereo unspecified) | inactive
45 | CCn1c(/C=C/N(C(C)=O)c2ccccc2)[n+](CC)c2ccc(Cl)cc21 | 1 µM (active)
46 | CC(C)[C@H](NC(=O)[C@@H]1Cc2c([nH]c3ccccc23)C2c3ccccc3C(=O)N21)C(=O)N1CCC[C@@H]1C(=O)O (stereo partly specified) | 14.1 µM (active)
47 | COc1ccccc1NS(=O)(=O)c1ccc(NN=C2CCCC2)c([N+](=O)[O-])c1 | 11.2 µM (active)
48 | O=C(Nc1ccc(N2CCOCC2)c(Cl)c1)c1cc2ccccc2o1 | 2.82 µM (active)
49 | CCOc1ccc(N(C)C(=O)CCc2nnc3ccc(N4CCCCC4)nn23)cc1 | 7.94 µM (active)
50 | CCN1CCN(Cc2c(O)ccc3c2O/C(=C\C=C\c2ccccc2)C3=O)CC1 | 4.47 µM (active)
51 | O=C(c1ccc(Br)cc1)C(CN1CCOCC1)c1ccccc1 (stereo unspecified) | 3.98 µM (active)
52 | O=C(Nc1nc(-c2ccccn2)cs1)C1COc2ccccc2O1 (stereo unspecified) | 6.31 µM (active)
53 | O=c1c(Cl)c(Cl)cnn1Cc1nnc(-c2ccc(Cl)cc2)o1 | 12.6 µM (active)
54 | CCC(=O)OC1C(N(C)C)CC(C)O[C@H]1O[C@H]1[C@H](C)[C@@H](O[C@H]2CC(OC)[C@@H](O)C(C)O2)[C@H](C)C(=O)O[C@@H](CC)[C@](C)(O)[C@@H](O)[C@H](C)C(=O)[C@@H](C)C[C@]1(C)O (stereo partly specified) | 10 µM (active)
55 | O=C(OC[C@@H]1O[C@@](O)(COC(=O)c2cccnc2)[C@H](OC(=O)c2cccnc2)[C@H]1OC(=O)c1cccnc1)c1cccnc1 | 6.31 µM (active)
56 | O=C(Nc1ccc(N2CCCCC2)c(Cl)c1)c1cccnc1 | 12.6 µM (active)
57 | Cc1cc(C)c(C(=O)/C=C/c2cccc3ccccc23)c(=O)[nH]1 | 6.31 µM (active)
58 | O=C(Oc1nsnc1N1CCCCC1)N1CCOCC1 | 10 µM (active)
59 | Cc1ccc(-c2cc(NC(=O)CCl)n(-c3ccccc3)n2)cc1 | 3.98 µM (active)
60 | CC(=O)c1c(C)[nH]c(C(=O)COC(=O)COc2ccccc2F)c1C | inactive
61 | O=C(CSc1c2c(nc3ccc(Cl)cc13)CCCC2)NCCCN1CCOCC1 | 10 µM (active)
